From PubChem BioAssay
Only some compounds are listed: those with a hit (about 3.2% of all), similar ones and a draw of the others.
GDH-TPI counter-1 = GDH-TPI coupling enzyme inhibitors, primary screen, artefact control for M. tuberculosis FBA inhibitor project, biochemical, absorbance, full deck | GDH-TPI coupled enzyme counterscreen, NADH absorbance | inhibition, % at 4.8 µM | hit rate 1.2% among 360,000 | AID 588335, 2011; in the data active = inhibition above about 30%
Mtb FBA inh = Mtb FBA enzyme inhibitors, primary screen, biochemical, fluorescence, strain H37Rv; purified M. tuberculosis FBA, fluorescence read-out; inhibition, % at 1 µM; hit rate 2.3% among 360,000; AID 588726, 2011
Y pestis TopoI = Yersinia pestis topoisomerase I inhibitors, primary screen, biochemical, cleavage product accumulation, plate reader, single point; activity, % at 10 µM; hit rate 0.064% among 360,000; Y. pestis Topo-I cleavage product accumulation; DNA topoisomerase I (Yersinia pestis CO92); in the data active = activity above about 50%, passing the limit was not always enough
TcdB inh = TcdB glycohydrolase inhibitors, primary screen, biochemical, single point, plate reader. inhibition, % at 9.99 µM. hit rate 0.24% among 350,000. Toxin B (Clostridioides difficile), P18177. TcdB glycohydrolase enzymatic assay; in the data active = inhibition above about 10%
PrPC TRFRET = inhibitors of human cell surface prion protein PrPC, primary screen, cell-based, TR-FRET. Major prion protein (Homo sapiens), P04156. hit rate 0.43% among 370,000. inhibition, % at 13.8 µM. TR-FRET read-out; in the data active = inhibition above about 24%
Mtb FBA confirm = M. tuberculosis aldolase blockers, biochemical, fluorescence, strain H37Rv, confirmation; shares compounds with Mtb FBA inh; purified M. tuberculosis FBA, fluorescence read-out; inhibition, % at 1 µM; hit rate 78% among 5,600
GDH-TPI counter-2 = GDH-TPI coupling enzyme inhibitors, artefact control for M. tuberculosis FBA inhibitor project, biochemical, fluorescence, high throughput; shares compounds with Mtb FBA inh; GDH-TPI coupled enzyme counterscreen; inhibition, % at 1 µM; hit rate 81% among 5,600; in the data active = inhibition above about 10%
GDH-TPI DR = GDH-TPI coupling enzyme inhibitors, dose response, artefact control for M. tuberculosis FBA inhibitor project, biochemical, fluorescence, IC50; hit rate 79% among 170; shares compounds with Mtb FBA inh; IC50, µM; GDH-TPI coupled enzyme assay, artifact counterscreen; call rule not given here
Of the large screens only hits and unclear results are named; the others gave an inactive call (follow-up assays come after a bar, where shown); ! = repeats disagree. Cut-off read from the data, not from the text of the source, unless noted: active = inhibition above about 27%; inactive = the rest.

Cc1cc2[nH]c(=O)c(=O)[nH]c2cc1S(=O)(=O)NC1CCC(C)CC1 (configuration not stated)	Mtb FBA inh 29.0 | Mtb FBA confirm 191.3 | GDH-TPI counter-2 188.2
CCCn1c(O)c(N=NC(=O)CNC(=O)/C=C/c2ccc(OC)cc2)c2ccccc21	none
CCC(=O)N1[C@@H]2Cn3c(ccc(/C=C/c4ccccc4)c3=O)[C@H]1[C@@H](C(=O)N(C)C)[C@@H]2CO	none (no result: GDH-TPI counter-1, Mtb FBA inh, Y pestis TopoI, PrPC TRFRET)
Cc1[nH]nc2c1C(c1ccc(F)cc1)C1=C(CC(C)(C)CC1=O)N2 (configuration not stated)	Mtb FBA inh 34 (no result: TcdB inh) | Mtb FBA confirm 56 | GDH-TPI counter-2 43
C[C@@H]1CN([C@H](C)CO)C(=O)c2cc(C3=CCCC3)cnc2O[C@@H]1CN(C)C(=O)C1CCC1	none (no result: GDH-TPI counter-1, Mtb FBA inh, Y pestis TopoI, PrPC TRFRET)
O=C(CN1C(=O)S/C(=C/C=C/c2ccccc2)C1=O)Nc1ccc(C(=O)O)cc1	none
Cc1cc(N/N=C/c2ccc(N(C)C)cc2)c2ccccc2n1	GDH-TPI counter-1 31, Mtb FBA inh 28 | Mtb FBA confirm active | GDH-TPI counter-2 167
O=C(CCN1C(=O)S/C(=C\c2ccccc2)C1=O)N1CCCCC1	none
Cc1noc(C)c1NC(=O)Nc1ccc2c(c1)C(=O)N([C@@H](C)CO)C[C@@H](C)[C@@H](CN(C)C(=O)Nc1ccccc1)OCCCC[C@@H](C)O2	none (no result: GDH-TPI counter-1, Mtb FBA inh, Y pestis TopoI, PrPC TRFRET)
COc1cc(-c2cc3nc(NC4CCCCC4)ccn3n2)cc(OC)c1OC	Mtb FBA inh 30.8 | Mtb FBA confirm inactive | GDH-TPI counter-2 inactive
CCc1cc(=O)oc2cc(C)cc(OC(C)C(=O)NC3CC(C)(C)NC(C)(C)C3)c12 (configuration not stated)	Mtb FBA inh 72 | Mtb FBA confirm 49 | GDH-TPI counter-2 42
Cc1cc(=O)oc2cc(OCC(=O)N(C)C3CCS(=O)(=O)C3)c(Cl)cc12 (configuration not stated)	none
COc1ccccc1NC(=O)N1C[C@@H](O)COC[C@@H]2O[C@H](CC(=O)NCc3ccccc3)CC[C@H]21	none (no result: GDH-TPI counter-1, Mtb FBA inh, Y pestis TopoI, PrPC TRFRET)
Cc1c(C)c2cc(Cl)c(OCC(=O)NCCCN3CCCC3=O)cc2oc1=O	GDH-TPI counter-1 34, Mtb FBA inh 45 | Mtb FBA confirm inactive | GDH-TPI counter-2 inactive | GDH-TPI DR 7.1
O=C(C[C@H]1C=C[C@H](NC(=O)CN2CCOCC2)[C@@H](CO)O1)NCCc1ccncc1	none (no result: GDH-TPI counter-1, Mtb FBA inh, Y pestis TopoI, PrPC TRFRET)
COc1ccc(CNC(=O)c2c([S-])n(-c3ccc(C)cc3)c3cccc[n+]23)cc1	Mtb FBA inh 35.9 | Mtb FBA confirm 69.9 | GDH-TPI counter-2 96.6
COc1cc(-c2nc(C(=O)NCC3CCCO3)cc3c2[nH]c2ccccc23)cc(OC)c1OC (configuration not stated)	Mtb FBA inh 38 | Mtb FBA confirm 60 | GDH-TPI counter-2 50
COc1ccc2nc(/C=N/NC(=O)CCCCCNC(=O)OC(C)(C)C)ccc2c1	GDH-TPI counter-1 33, Mtb FBA inh 63 | Mtb FBA confirm 95 | GDH-TPI counter-2 86
Cc1nn(-c2ccccn2)c2nc(-c3cccs3)cc(C(=O)NCc3ccco3)c12	Mtb FBA inh 48.4 (no result: TcdB inh) | Mtb FBA confirm 58.5 | GDH-TPI counter-2 61.4
OCc1ccccc1-c1nc(NCc2ccccc2)nc2ccsc12	Mtb FBA inh 62.9 | Mtb FBA confirm inactive | GDH-TPI counter-2 inactive
COc1cccc(CN2[C@H](CO)[C@H](c3ccccc3)C23CN(C(=O)C2CC2)C3)c1	none (no result: GDH-TPI counter-1, Mtb FBA inh, Y pestis TopoI, PrPC TRFRET)
CN(C)C(CNC(=O)c1cc(-c2ccco2)nc2ccccc12)c1ccccc1 (configuration not stated)	Mtb FBA inh 38 | Mtb FBA confirm inactive | GDH-TPI counter-2 inactive
Cc1cccc(-c2ccc([C@H]3[C@@H](CO)N4CCCCN(C(=O)c5ccc6c(c5)OCO6)C[C@H]34)cc2)c1	none (no result: GDH-TPI counter-1, Mtb FBA inh, Y pestis TopoI, PrPC TRFRET)
COc1ccc(CCNC(=O)COc2ccc(S(=O)(=O)N3CCOCC3)cc2C)cc1	Mtb FBA inh 104.5 | Mtb FBA confirm 126.5 | GDH-TPI counter-2 103.9
COc1ccc(-n2c(C)nnc2SCC(=O)NC2CC2)cc1	Mtb FBA inh 91.8 | Mtb FBA confirm 42.1 | GDH-TPI counter-2 34.0
CCc1cc(=O)oc2cc(C)cc(OC(C)C(=O)NCCCN3CCCC3=O)c12 (configuration not stated)	Mtb FBA inh 87 | Mtb FBA confirm inactive | GDH-TPI counter-2 inactive
O=C(CN1C(=O)C2C3C=CC(C3)C2C1=O)Nc1ccc2nccnc2c1 (configuration not stated)	Mtb FBA inh 26.9 | Mtb FBA confirm active | GDH-TPI counter-2 active
Cc1ccc(-n2ncc3c2CCCC3NC(=O)CCc2c(C)noc2C)cc1C (configuration not stated)	Mtb FBA inh 36.0 | Mtb FBA confirm active | GDH-TPI counter-2 active
CCOc1ccc2oc(-c3ccccc3)c(C(=O)N(C)C)c2c1	Mtb FBA inh 49.7 | Mtb FBA confirm inactive | GDH-TPI counter-2 inactive
O=C1c2cccc3cccc(c23)C(=O)N1Cc1cccnc1	Mtb FBA inh 41 | Mtb FBA confirm inactive | GDH-TPI counter-2 inactive
COC(=O)C1=CN(c2ccc(Oc3ccccc3)cc2)C(N)=C(C#N)C1c1cccc(OC)c1OC (configuration not stated)	none (no result: GDH-TPI counter-1, Mtb FBA inh, Y pestis TopoI)
COc1ccc(-c2ccc(C#N)c(SCC(=O)NC3CC3)n2)cc1OC	Mtb FBA inh 99 | Mtb FBA confirm 108 | GDH-TPI counter-2 111
CCOC(=O)COc1ccc2c3c(c(=O)oc2c1C)CCC3	none (no result: TcdB inh)
COCCN(C(=O)COC(=O)c1ccccc1Cc1ccccc1)c1c(N)n(Cc2ccccc2)c(=O)[nH]c1=O	none
Cc1nccc(-c2ccc3c(c2)OCO3)n1	Mtb FBA inh 28.7 | Mtb FBA confirm 68.4 | GDH-TPI counter-2 48.1
Cc1cc(=O)oc2cc(OCC(=O)N3CCOCC3)c(Cl)cc12	Mtb FBA inh 109 | Mtb FBA confirm active | GDH-TPI counter-2 active
CCN1CCN(c2nc3c(C)cccn3c(=O)c2/C=C(\C#N)C(=O)NCCOC)CC1	Mtb FBA inh 97 | Mtb FBA confirm 63 | GDH-TPI counter-2 45
CCN(C(=O)COC(=O)c1cc2ccccc2cc1OC)c1c(N)n(Cc2ccccc2)c(=O)[nH]c1=O	Mtb FBA inh 38.8 | Mtb FBA confirm 101.9 | GDH-TPI counter-2 69.8
Cc1ccc(S(=O)(=O)N(C)C[C@H]2Oc3c(NC(=O)Nc4ccccc4)cccc3C(=O)N([C@@H](C)CO)C[C@@H]2C)cc1	none (no result: GDH-TPI counter-1, Mtb FBA inh, Y pestis TopoI, PrPC TRFRET)
COCC(=O)Nc1ccc2c(c1)[C@H]1C[C@@H](CC(=O)NC3CCCC3)O[C@@H](CO)[C@H]1O2	none (no result: GDH-TPI counter-1, Mtb FBA inh, Y pestis TopoI, PrPC TRFRET)
CC(=O)NC(c1ccco1)c1ccc2cccnc2c1O (configuration not stated)	none (no result: PrPC TRFRET)
